Experimental findings from publication PMC4081100, “A DNA-binding-site landscape and regulatory network analysis for NAC transcription factors in Arabidopsis thaliana” are described below.

Common to all, as to assay: universal protein binding microarray (PBM); transcription factors of Arabidopsis thaliana; high values mean tight binding
One assay concerns the target T1, GST-ANAC092(1-176) (Arabidopsis thaliana, UniProt Q9FKA0 1-176).
T1 sequence: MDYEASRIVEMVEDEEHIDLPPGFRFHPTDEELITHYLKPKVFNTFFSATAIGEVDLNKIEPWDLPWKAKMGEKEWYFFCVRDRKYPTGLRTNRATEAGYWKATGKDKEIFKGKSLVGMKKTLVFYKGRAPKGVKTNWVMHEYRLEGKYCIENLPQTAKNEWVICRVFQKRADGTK
The following applies: protein: recombinant; tags: GST; chain copies: 2; dsDNA, one strand shown. The procedure, abridged: (§1)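 GST-tagged proteins (NAC-domain, full-length or DNA-binding-domain) were induced in cells, with zinc acetate supplied for zinc-finger proteins, then purified on glutathione–Sepharose 4B. Each was tested in duplicate at 200 to 500 nM final on custom all-10-mer Agilent 4 × 180K arrays rendered double-stranded by primer extension. The binding value is the normalised enrichment score (E-score) across gapped and ungapped 8-mers.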

A further assay concerns the target T2, GST-ANAC019 NAC domain (Arabidopsis thaliana, UniProt Q9C932 14-162).
T2 sequence: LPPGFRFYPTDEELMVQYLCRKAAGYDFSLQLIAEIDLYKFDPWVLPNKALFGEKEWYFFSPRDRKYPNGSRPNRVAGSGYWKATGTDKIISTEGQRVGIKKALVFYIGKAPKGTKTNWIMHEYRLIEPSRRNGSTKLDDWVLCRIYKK
The following applies: protein: recombinant; tags: GST; chain copies: 2; dsDNA, one strand shown. The procedure, abridged:
as §1

For a further assay, the target named is T3, GST-ANAC055(1-171) (Arabidopsis thaliana, UniProt Q9LDY8 1-171).
T3 sequence: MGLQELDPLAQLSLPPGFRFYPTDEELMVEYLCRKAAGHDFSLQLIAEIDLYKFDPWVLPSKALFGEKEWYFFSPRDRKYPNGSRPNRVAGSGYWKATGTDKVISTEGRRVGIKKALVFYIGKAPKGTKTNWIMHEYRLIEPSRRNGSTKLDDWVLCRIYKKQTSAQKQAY
The following applies: protein: recombinant; tags: GST; chain copies: 2; dsDNA, one strand shown. The procedure, abridged: as §1

In another assay the target is T4, GST-ATAF1 NAC domain (Arabidopsis thaliana, UniProt Q39013 7-158).
T4 sequence: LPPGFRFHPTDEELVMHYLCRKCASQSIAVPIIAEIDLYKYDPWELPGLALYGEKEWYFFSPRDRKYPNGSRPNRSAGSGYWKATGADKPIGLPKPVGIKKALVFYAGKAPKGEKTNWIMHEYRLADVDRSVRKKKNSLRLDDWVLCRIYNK
The following applies: protein: recombinant; tags: GST; chain copies: 2; dsDNA, one strand shown. In outline:
as §1

Assay [1] has as its target T5, GST-ANAC092(1-285) full length (Arabidopsis thaliana, UniProt Q9FKA0 1-285).
T5 sequence: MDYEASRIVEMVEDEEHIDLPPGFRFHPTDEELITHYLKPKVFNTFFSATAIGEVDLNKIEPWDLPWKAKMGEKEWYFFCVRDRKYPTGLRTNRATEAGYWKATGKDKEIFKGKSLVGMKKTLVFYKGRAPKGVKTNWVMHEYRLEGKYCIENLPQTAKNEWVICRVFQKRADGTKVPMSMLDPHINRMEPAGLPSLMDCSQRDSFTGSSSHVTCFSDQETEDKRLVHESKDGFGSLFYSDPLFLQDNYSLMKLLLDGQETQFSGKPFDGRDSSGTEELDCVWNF
Conditions: protein: recombinant; tags: GST; chain copies: 2; dsDNA, one strand shown. In outline:
as §1

The target in another assay is T6, GST-NST2(1-184) (Arabidopsis thaliana, UniProt Q9M274 1-184).
T6 sequence: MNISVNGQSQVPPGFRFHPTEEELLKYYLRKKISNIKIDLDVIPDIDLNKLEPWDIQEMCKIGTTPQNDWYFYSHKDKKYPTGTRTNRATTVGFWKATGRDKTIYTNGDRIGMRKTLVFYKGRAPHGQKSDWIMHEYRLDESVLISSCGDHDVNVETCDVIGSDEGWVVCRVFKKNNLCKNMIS
The following applies: protein: recombinant; tags: GST; chain copies: 2; dsDNA, one strand shown. In outline: as §1

The target in the next assay is T7, GST-SND1(1-203) (Arabidopsis thaliana, UniProt Q9LPI7 1-203).
T7 sequence: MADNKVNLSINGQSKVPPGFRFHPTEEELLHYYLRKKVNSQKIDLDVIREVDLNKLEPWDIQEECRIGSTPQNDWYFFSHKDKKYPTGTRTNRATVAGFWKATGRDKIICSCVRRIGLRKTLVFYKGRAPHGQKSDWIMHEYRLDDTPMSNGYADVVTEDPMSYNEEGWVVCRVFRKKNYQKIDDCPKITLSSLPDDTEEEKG
Conditions: protein: recombinant; tags: GST; chain copies: 2; dsDNA, one strand shown. The procedure, abridged: as §1

The target of another assay is T8, GST-VND3 NAC domain (Arabidopsis thaliana, UniProt Q9FH59 12-162).
T8 sequence: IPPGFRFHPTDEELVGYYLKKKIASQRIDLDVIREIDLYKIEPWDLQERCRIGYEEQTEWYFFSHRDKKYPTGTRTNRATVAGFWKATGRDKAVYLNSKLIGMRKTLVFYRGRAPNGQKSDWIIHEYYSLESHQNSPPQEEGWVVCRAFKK
The following applies: protein: recombinant; tags: GST; chain copies: 2; dsDNA, one strand shown. The procedure, abridged:
as §1

In the next assay the target is GST-NTL6(1-168) (Arabidopsis thaliana, UniProt Q9SCK6 1-168). The following applies: protein: recombinant; tags: GST; chain copies: 2; dsDNA, one strand shown. The procedure, abridged: as §1
For the next assay, the target named is T9, GST-NTL8 NAC domain (Arabidopsis thaliana, UniProt Q9XIN7 14-156).
T9 sequence: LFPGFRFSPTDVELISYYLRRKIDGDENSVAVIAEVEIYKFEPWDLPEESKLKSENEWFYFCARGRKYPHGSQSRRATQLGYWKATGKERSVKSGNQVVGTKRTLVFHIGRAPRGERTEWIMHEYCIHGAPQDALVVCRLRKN
The following applies: protein: recombinant; tags: GST; chain copies: 2; dsDNA, one strand shown. The procedure, abridged: as §1

The target in the next assay is GST-WRKY1(266-371) (Arabidopsis thaliana, UniProt Q9SI37 266-371). The following applies: protein: recombinant; tags: GST; dsDNA, one strand shown. In outline: as §1
A further assay concerns the target T10, GST-NAP(1-166) (Arabidopsis thaliana, UniProt O49255 1-166).
T10 sequence: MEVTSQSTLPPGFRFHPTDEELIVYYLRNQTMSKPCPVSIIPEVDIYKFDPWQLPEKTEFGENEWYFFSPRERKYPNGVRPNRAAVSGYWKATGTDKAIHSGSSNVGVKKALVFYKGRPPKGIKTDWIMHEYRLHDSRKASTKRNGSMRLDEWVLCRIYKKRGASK
Conditions: protein: recombinant; tags: GST; chain copies: 2; dsDNA, one strand shown. The procedure, abridged:
as §1

Chain of GST-NTL6(1-168) (Q9SCK6 1-168): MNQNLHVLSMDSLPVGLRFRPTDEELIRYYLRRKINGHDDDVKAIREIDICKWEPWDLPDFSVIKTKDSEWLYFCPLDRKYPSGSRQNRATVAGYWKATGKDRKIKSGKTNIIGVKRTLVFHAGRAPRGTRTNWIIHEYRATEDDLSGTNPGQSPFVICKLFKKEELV
Chain of GST-WRKY1(266-371) (Q9SI37 266-371): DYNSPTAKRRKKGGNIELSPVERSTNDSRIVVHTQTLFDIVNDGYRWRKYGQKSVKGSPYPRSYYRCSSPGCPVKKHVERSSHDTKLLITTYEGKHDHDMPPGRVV

For the sequence ACACTCCA, the binding signal stood at 0.398 E-score in the assay with GST-ANAC092(1-176); 0.0899 E-score with GST-ANAC019 NAC domain; 0.15 E-score in the assay with GST-ANAC055(1-171); 0.17 E-score with GST-ATAF1 NAC domain; 0.429 E-score in assay [1]; 0.226 E-score in the assay with GST-NST2(1-184). Also, the binding signal with GST-SND1(1-203) came to 0.278 E-score; with GST-VND3 NAC domain, 0.0605 E-score.

In the case of ATAAGGAA, the binding signal was found to be 0.118 E-score with GST-ANAC092(1-176); 0.423 E-score with GST-NTL6(1-168); 0.0899 E-score in the assay with GST-ANAC055(1-171); 0.129 E-score with GST-ATAF1 NAC domain; 0.217 E-score in [1]; 0.136 E-score with GST-NST2(1-184). The values for the binding signal in the assay with GST-NTL8 NAC domain, with GST-SND1(1-203) and in the assay with GST-VND3 NAC domain were 0.332 E-score, 0.201 E-score and 0.152 E-score, respectively.

As to GTCAAGTA, the binding signal with GST-ANAC055(1-171) is 0.0988 E-score; with GST-ATAF1 NAC domain, 0.136 E-score; in assay [1], 0.186 E-score; with GST-SND1(1-203), 0.0698 E-score; with GST-VND3 NAC domain, 0.137 E-score; with GST-WRKY1(266-371) it was 0.417 E-score.

Turning to GTAGTCAA, the binding signal with GST-NTL6(1-168) amounted to 0.0675 E-score; with GST-ANAC055(1-171), 0.168 E-score; in the assay with GST-ATAF1 NAC domain it was 0.191 E-score; in the assay with GST-NAP(1-166), 0.0663 E-score; with GST-NST2(1-184), 0.112 E-score; with GST-SND1(1-203), 0.0829 E-score. In addition, the binding signal with GST-VND3 NAC domain stood at 0.134 E-score; with GST-WRKY1(266-371) it was 0.478 E-score.

On to TCACGCCA, for which the binding signal is 0.436 E-score with GST-ANAC092(1-176); 0.223 E-score in the assay with GST-ANAC019 NAC domain; 0.156 E-score in the assay with GST-ANAC055(1-171); 0.178 E-score in the assay with GST-ATAF1 NAC domain; 0.454 E-score in [1]; 0.0509 E-score with GST-NAP(1-166). In addition, the binding signal with GST-NST2(1-184) stood at 0.263 E-score; in the assay with GST-SND1(1-203), 0.358 E-score; with GST-VND3 NAC domain, 0.0902 E-score.

With CCACGCTA, the binding signal was 0.405 E-score in the assay with GST-ANAC092(1-176); 0.155 E-score in the assay with GST-ANAC019 NAC domain; 0.432 E-score in [1]; 0.219 E-score in the assay with GST-NST2(1-184); 0.0925 E-score with GST-NTL8 NAC domain; 0.329 E-score in the assay with GST-SND1(1-203). Moreover, in the assay with GST-VND3 NAC domain, the binding signal came to 0.0665 E-score.

In the case of ACACGCCT, the binding signal with GST-ANAC092(1-176) amounted to 0.319 E-score; with GST-ANAC019 NAC domain it was 0.189 E-score; with GST-ANAC055(1-171), 0.173 E-score; in the assay with GST-ATAF1 NAC domain, 0.212 E-score; in [1] it was 0.411 E-score; with GST-SND1(1-203), 0.0623 E-score. The binding signal in the assay with GST-VND3 NAC domain was determined as 0.0938 E-score.

Regarding GCTAAGTA, the binding signal amounted to 0.429 E-score with GST-NTL6(1-168), 0.0551 E-score with GST-NAP(1-166), 0.121 E-score with GST-SND1(1-203) and 0.0851 E-score in the assay with GST-VND3 NAC domain.
